# Sampled rows, rich in hits. Any-hit rate of the full collection: about 3.5%.
# FBW7 activator = human FBW7 E3 ligase activation, primary screen | normalized activity (activation), % at 26.1 µM | AlphaScreen FBW7–phospho-cyclin E peptide binding, activator screen | 0.13% of 650,000 active | AID 1259310 | Q969H0; in the data active = normalized activity above about 1.9%;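 note: purified mutant Fbw7 with reduced substrate affinity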
# Target sequence (Q969H0 whole entry, looked up): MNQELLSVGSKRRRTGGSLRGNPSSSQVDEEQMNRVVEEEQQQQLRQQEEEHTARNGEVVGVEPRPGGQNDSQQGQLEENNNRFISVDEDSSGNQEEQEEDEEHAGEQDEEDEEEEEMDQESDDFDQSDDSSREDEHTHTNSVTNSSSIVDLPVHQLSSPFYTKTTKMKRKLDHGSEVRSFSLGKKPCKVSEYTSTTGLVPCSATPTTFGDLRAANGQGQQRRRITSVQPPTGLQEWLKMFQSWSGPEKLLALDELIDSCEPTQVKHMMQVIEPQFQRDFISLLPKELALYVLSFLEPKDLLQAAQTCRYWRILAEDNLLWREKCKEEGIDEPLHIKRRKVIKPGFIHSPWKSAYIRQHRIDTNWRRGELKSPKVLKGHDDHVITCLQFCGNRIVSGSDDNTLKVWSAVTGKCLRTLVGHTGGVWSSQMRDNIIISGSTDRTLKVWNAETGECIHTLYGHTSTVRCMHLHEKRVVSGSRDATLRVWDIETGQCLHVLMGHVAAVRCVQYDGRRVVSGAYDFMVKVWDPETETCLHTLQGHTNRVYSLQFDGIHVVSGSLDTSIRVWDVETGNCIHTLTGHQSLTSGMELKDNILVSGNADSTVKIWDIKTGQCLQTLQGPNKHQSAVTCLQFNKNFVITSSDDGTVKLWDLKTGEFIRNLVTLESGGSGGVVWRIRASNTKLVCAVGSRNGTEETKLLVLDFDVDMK
# MITF primary = human MITF inhibition, primary screen | AlphaScreen MITF homodimerization, bead proximity signal | inhibition, % at 2.6 µM | 0.91% of 650,000 active; in the data active = inhibition above about 50%;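 note: 0% = vehicle wells with protein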
# TEAD-YAP inh = TEAD-YAP interaction inhibition; inhibition, % at 9.12 µM; HEK-TIYL cells, TEAD-Gal4/YAP UAS-luciferase luminescence; 1.4% of 640,000 active; in the data active = inhibition above about 32%;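 note: 0% = median of test compound wells and 100% = reference inhibitor wells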
# GPR151 ag = human GPR151 activation | 1% of 650,000 active | Q8TDV0 | activation, % at 11.2 µM | AID 1508602 | PathHunter beta-arrestin GPR151 cells, luminescence; in the data active = activation above about 4.9%;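 note: 0% = median of compound wells and 100% = cells with positive control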
# MITF inh conf = human MITF inhibition, confirmation | shares compounds with MITF primary | AlphaScreen MITF homodimerization, biotin/His-MITF beads | inhibition, % at 2.6 µM | 16% of 4,700 active;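 active = inhibition above a cutoff derived from the DMSO control wells, cut at about 28% in these data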;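 note: 0% = MITF dimer wells with DMSO only; inhibitors lower the bead chemiluminescence by keeping MITF from dimerizing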
# AlphaScreen DR = optically interferes with AlphaScreen signal in dose response; shares compounds with MITF primary; AlphaScreen optical interference counterscreen, cell-free; IC50, µM; 6% of 480 active; call rule not given here
# AlphaScreen intf2 = optically interferes with AlphaScreen signal; inhibition, % at 2.6 µM; shares compounds with MITF primary; LysRS AlphaScreen counterscreen, signal interference, triplicate; 7.6% of 4,700 active;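 active = inhibition above a cutoff derived from the DMSO control wells, cut at about 30% in these data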
# * marks the source's active call; other numbers are inactive results; nt = not tested or not shown.
SMILES,FBW7 activator,MITF primary,TEAD-YAP inh,GPR151 ag,MITF inh conf,AlphaScreen intf2,others
Cc1nc(NCCNC(=O)Nc2cccc(Cl)c2C)cc(-n2cccn2)n1,0,-2,4,-1,nt,nt,
Nc1cc2c(S(=O)(=O)O)cc(S(=O)(=O)O)cc2cc1S(=O)(=O)O,0,52*,1,0,35*,28,AlphaScreen DR=>6.5
O=C(Nc1cc(Cl)ccc1O)c1cccnc1Cl,0,-12,4,-1,nt,nt,
CCOC(=O)c1oc2c(C)c(O)ccc2c(=O)c1-c1nncn1-c1ccccc1,0,3,2,-1,nt,nt,
O=S(=O)(NCCC12CC3CC(CC(C3)C1)C2)c1ccc(S(=O)(=O)N2CCOCC2)cc1,0,17,6,-1,nt,nt,
Clc1ccccc1CN1CCN(CC2CC=CCC2)CC1 (stereo not drawn),0,60*,0,-1,6,-5,
COc1ccc(C(=O)NNC(=O)[C@@H](NC(=O)c2ccc(C(C)(C)C)cc2)C(C)C)cc1,1,12,-22,-1,nt,nt,
COc1ccc(Nc2c(-c3ccc(Cl)cc3)c(=O)c2=O)cc1,0,-6,-4,1,nt,nt,
CCOc1cc(C=O)ccc1OCCN1CCOCC1,0,9,10,-1,nt,nt,
c1ccc(CN2CCCC2c2nc(-c3ccncc3)n[nH]2)nc1 (stereo not drawn),-1,101*,-6,0,92*,100*,
C=CCn1c(SCC(C)C)nc2c1c(=O)n(C)c(=O)n2C,0,2,-5,0,nt,nt,
C/C(CC(=O)Nc1cc(Cl)ccc1Cl)=N\NC(=O)c1cccc(O)c1,-1,0,7,0,nt,nt,
CC(=O)c1ccc(N/C(=N\S(=O)(=O)c2ccccc2)c2ccc(Cl)cc2)cc1,0,7,-43,0,nt,nt,
Cc1sc(NC(=O)CSc2nnnn2-c2ccccc2)nc1-c1ccccc1,0,5,9,0,nt,nt,
Cc1ccc2cc(CN(C(=O)Nc3ccccc3)C3CCCC3)c3nnnn3c2c1,0,65*,11,0,3,11,
O=C1N[C@H](CO)C(=O)N2CCN(C(=O)NCc3ccccc3)C[C@H]12,0,81*,2,-1,75*,-12,AlphaScreen DR=>6.5
CCCn1c2ccccc2c2nnc(SCC(N)=O)nc21,0,3,-9,1,nt,nt,
CC(C)(C)C(=O)NC(=S)Nc1cccc([N+](=O)[O-])c1,0,58*,-3,-2,-8,-3,
C[C@@H](OCc1ccccc1)[C@@H]1NC(=O)[C@H]2CN(C(=O)NCc3ccccc3)CCN2C1=O,0,76*,10,-1,71*,-13,AlphaScreen DR=>6.5
COc1cc(CN2CCC(C(=O)N3CCCC(C)C3)CC2)cc(Br)c1O (stereo not drawn),1,52*,-1,-1,-7,-4,
NC(=O)COC(=O)c1cc2c(s1)CCC2,0,62*,10,1,60*,15,AlphaScreen DR=>6.9
CCN(CC)CCNc1c([N+](=O)[O-])cc2[nH]c(=O)[nH]c2c1[N+](=O)[O-],0,17,-3,4,nt,nt,
COc1cc(OC)c(OC)cc1CN1CCN(Cc2c[nH]c3ccccc23)CC1,0,55*,14,0,4,-6,
CCOC(=O)c1ccc(NC(=O)CN2CCN(CC(=O)c3ccco3)CC2)cc1,0,79*,2,0,5,20,
Cc1cccc(NC(=O)CN(c2ccc(I)cc2)S(C)(=O)=O)c1,0,71*,-75,0,-2,0,
SMILES,FBW7 activator,MITF primary,TEAD-YAP inh,GPR151 ag,MITF inh conf,AlphaScreen intf2,others
COCC(=O)N1CCCC(CNS(=O)(=O)c2ccc(OC)cc2)C1 (stereo not drawn),0,-1,5,-1,nt,nt,
CCOC(=O)N1CCN(C(=O)C2CCN(Cc3ccc(Cl)cc3)CC2)CC1,0,54*,0,1,10,9,
CCOc1ccc(-n2nc(C(=O)NCC3CCCN3CC)c3ccccc3c2=O)cc1 (stereo not drawn),0,2,5,2,nt,nt,
CN1/C(=C\C(=O)CSCc2ccco2)C(C)(C)c2ccccc21,0,6,0,0,nt,nt,
COc1ccc(OC)c(CN2CCN(Cc3cccc(F)c3)CC2)c1,0,75*,-3,0,3,20,
COC(=O)Cc1[nH]nc2c1C1(C(=O)Nc3ccccc31)C(C#N)=C(N)O2 (stereo not drawn),0,66*,-6,0,11,-2,
COC(=O)c1oc2ccc(OC)cc2c1N,0,3,-21,-2,nt,nt,
COc1cccc(C2C3=C(Nc4ncnn42)c2ccccc2OC3c2ccccc2OC)c1 (stereo not drawn),0,2,-16,-1,nt,nt,
S=c1[nH]nc(-c2ccco2)n1/N=C/C=C/c1ccco1,-1,73*,-8,-1,33*,2,AlphaScreen DR=>6.5
COc1ccc(CNC(C)c2ccc(-n3ccnc3)cc2)cc1F (stereo not drawn),0,66*,0,1,14,19,
CCN(CC)Cc1ccc(O)c2ncccc12,-1,93*,51*,-2,102*,100*,
CC1Cc2ccccc2N1S(=O)(=O)c1ccc2c(c1)n(C)c(=O)c(=O)n2C (stereo not drawn),0,0,5,1,nt,nt,
COc1ccccc1CNCc1cc(Br)ccc1OC,0,70*,-2,-1,-11,-5,
CCOC(=O)C1CCCN(Cc2ccc(Br)cc2)C1 (stereo not drawn),0,57*,-12,-1,1,14,
O=[N+]([O-])c1ccccc1OCCCn1cnc2ccccc21,0,60*,-72,1,11,13,
Cc1ccc(S(=O)(=O)N2CCN(Cc3cccnc3)CC2)cc1,0,83*,-7,0,7,7,
Nc1ccc(-c2nc3ccccc3s2)c(Cl)c1,0,-2,-1,0,nt,nt,
COc1ccccc1/C=C/CN1CCNC(=O)C1CC(=O)O (stereo not drawn),0,0,1,0,nt,nt,
Cn1c(CN2CCN(Cc3ccccc3)CC2)nc(=O)c2ccccc21,0,71*,-4,-1,-17,3,
COc1ccc([N+](=O)[O-])cc1/C=N/NC(=O)CSCc1cccc(Br)c1,0,-6,-4,0,nt,nt,
Cc1ccc(CN2CCC(C(=O)NC(C)C)CC2)cc1,0,65*,8,-1,-5,-4,
Cc1ccc(C(C)C)cc1OCCOCCN1CCNCC1,0,71*,-8,0,12,0,
COCc1cc(=O)[nH]c(Nc2nc3ccccc3o2)n1,-1,65*,0,-1,75*,101*,
O=C(O)c1cccc(-c2cnc(NCCCc3ccccc3)c3nccn23)c1,0,-25,-3,-1,nt,nt,
CN1CCCN(Cc2cccc(Oc3ccccc3)c2)CC1,0,55*,4,3,-1,7,
CCc1nnc(NC(=O)c2ccc(CSc3ccccc3)o2)s1,0,15,-3,-1,nt,nt,
